{"source": "PubChem BioAssay AID504832", "about": "(National Center for Advancing Translational Sciences (NCATS), 2011)", "note": "Hit rate of the full screen: of about 310,000 compounds, about 18,000 (5.8%) were called active. Entries that show only a call come without a potency. About 22% were inconclusive and are not listed. The sample as a whole holds a higher share of actives than the screen did. Unmarked numbers belong to inactive results. Calls follow the shape of the dose curve; as a rule, active = well fitted inhibition curve with a large enough effect; inconclusive = small, poorly fitted or top-dose-only effect, or another doubt; inactive = no such curve, though single readings can be large or run the other way. Potency is read from the fitted curve at half-maximal effect.", "data": [{"experiment": "Primary qHTS for delayed death inhibitors of the malarial parasite plastid, 48 hour incubation", "settings": "P. falciparum luciferase growth in erythrocytes; series mostly up to 28.7 µM", "how_it_was_run": "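Growth was read as firefly luciferase luminescence after a 48 h, 37 C, 5% CO2 exposure of compounds to reporter-bearing P. falciparum cultures (0.1% parasitemia, 2% hematocrit final) in Albumax-supplemented RPMI 1640.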", "values": [{"smiles": "O=C(NCc1ccco1)c1nc(-c2ccccc2)n(-c2ccccc2)n1", "Potency": "inactive"}, {"smiles": "Cc1ccc2c(c1)N(CC(=O)N1CCC(O)CC1)C(=O)CO2", "Potency": "inactive"}, {"smiles": "CSc1ccc(CNCCN2CCOCC2)cc1", "Potency": "inactive"}, {"smiles": "CNC(=O)c1ccc(NC(=O)c2cccc(C(F)(F)F)c2)cc1", "Potency": "inactive"}, {"smiles": "CCCc1nn(C)c2c(=O)[nH]c(-c3cc(S(N)(=O)=O)ccc3OCC)nc12", "Potency": "inactive"}, {"smiles": "Cc1ccc(S(=O)(=O)Cc2cc(-c3ccc(Cl)cc3)no2)cc1", "activity change, negative = inhibition": "-33.3% [at 5.75 µM]"}, {"smiles": "CCCc1cc(=O)oc2c(C)c(OC(C)C(=O)NCC(O)c3ccccc3)ccc12", "note": "(stereo unspecified)", "Potency": "inactive"}, {"smiles": "COCc1c(C(=O)N/N=C\\c2cccnc2)nnn1-c1nonc1N", "Potency": "inactive"}, {"smiles": "Cc1cc(=O)cc(C)n1-c1ccc(Cl)c(Cl)c1", "Potency": "inactive"}, {"smiles": "COc1ccc(/C=C2\\SC(=S)N(CCC(=O)Nc3cccc(C(=O)O)c3)C2=O)cc1OC", "Potency": "inactive"}, {"smiles": "O=C(Nc1ccc(N2CCN(C(=O)c3ccccc3)CC2)c(Cl)c1)c1ncn[nH]1", "Potency": "11.7 µM (active)"}, {"smiles": "O=C(COc1coc(CN2CCN(c3ccccc3)CC2)cc1=O)Nc1ccccc1F", "Potency": "inactive"}, {"smiles": "Cn1c(-c2ccc(F)cc2)cnc1SCC(=O)NCc1ccco1", "Potency": "inactive"}, {"smiles": "CCOc1ccc(-n2c(O)c(/C=N/c3ccnn3Cc3ccncc3)c3ccccc3c2=O)cc1", "Potency": "inactive"}, {"smiles": "CCOC(=O)c1c(NC(=O)CSc2nccc(=O)[nH]2)sc(C)c1C", "Potency": "inactive"}, {"smiles": "COc1ccc(CCC(C)N2CCc3ccccc3C2)cc1", "note": "(stereo unspecified)", "Potency": "inactive"}, {"smiles": "O=C(c1cccc(C(=O)N2CCN(c3ccc(F)cc3)CC2)c1)N1CCN(c2ccc(F)cc2)CC1", "Potency": "13.1 µM (active)"}, {"smiles": "N=c1c2c(-c3ccccc3)c(-c3ccccc3)n(Cc3ccccc3)c2ncn1CCCO", "Potency": "2.33 µM (active)"}, {"smiles": "CCc1noc(C)c1C(=O)Nc1nc(-c2ccccc2)cs1", "Potency": "inactive"}, {"smiles": "Cc1cc(C)c(C#N)c(SCC(=O)N(CC(C)C)C2CCS(=O)(=O)C2)n1", "note": "(stereo unspecified)", "Potency": "inactive"}, {"smiles": "COc1cc2ccccc2cc1C(=O)Nc1ccncc1", "Potency": "inactive"}, {"smiles": "COc1ccc(C2=NN(C(C)=O)C(c3ccccc3)C2)cc1", "note": "(stereo unspecified)", "Potency": "inactive"}, {"smiles": "Cc1ccc(C(C)C)c(OCCSc2nc3ccccc3n2CC(=O)O)c1", "Potency": "inactive"}, {"smiles": "CCC(C)(C)n1nnnc1C(c1ccc(OC)c(OC)c1)N1CCN(C(=O)c2ccco2)CC1", "note": "(stereo unspecified)", "Potency": "inactive"}, {"smiles": "COc1ccccc1CNC(=O)CSc1nc(=O)n(Cc2ccncc2)c2c1CCC2", "Potency": "11.7 µM (active)"}, {"smiles": "Cc1ccc(C(=O)NC23CC4CC(CC(C4)C2)C3)c(Cl)c1", "Potency": "inactive"}, {"smiles": "COc1cccc(-n2c(=S)sc3c(=O)n(-c4ccccc4C)c(SCC(=O)O)nc32)c1", "Potency": "inactive"}, {"smiles": "COC(=O)c1ccc(C)c(NC(=O)C2CC(=O)N(C3CCCC(C)C3C)C2)c1", "note": "(stereo unspecified)", "Potency": "inactive"}, {"smiles": "CCOC(=O)N1CCN(C(=O)c2ccc(S(=O)(=O)c3ccc(C)cc3)c(NC(C)=O)c2)CC1", "Potency": "inactive"}, {"smiles": "Cc1ccc(-c2csc(NC(=O)c3cnccn3)n2)cc1C", "Potency": "inactive"}, {"smiles": "Cn1c(-c2ccc(C(F)(F)F)cc2)cc2onc(-c3ccccc3)c2c1=O", "Potency": "inactive"}, {"smiles": "Cc1cccc(OC(C)C(=O)N2CCc3ccccc3C2)c1", "note": "(stereo unspecified)", "Potency": "inactive"}, {"smiles": "COc1ccc(-c2cc(C(=O)N(C)CC(=O)Nc3ccccc3Cl)c3ccccc3n2)cc1OC", "Potency": "13.1 µM (active)"}, {"smiles": "CNS(=O)(=O)c1ccc(C(=O)NCC(=O)NCCc2ccc3c(c2)OCCO3)cc1", "Potency": "inactive"}, {"smiles": "Cc1nc([N+](=O)[O-])cn1CC(=O)Nc1ccc(Cl)cc1", "Potency": "inactive"}, {"smiles": "CC[n+]1c(C)n(-c2ccccc2)c2ccc(NC(C)=O)cc21", "Potency": "4.65 µM (active)"}, {"smiles": "COc1ccccc1C(c1nnnn1CC1CCCO1)N1CCN(c2ccccc2)CC1", "note": "(stereo unspecified)", "Potency": "11.7 µM (active)"}, {"smiles": "COc1ccc(C(CNC(=O)c2ccc(S(=O)(=O)Nc3ccccc3F)cc2)N(C)C)cc1", "note": "(stereo unspecified)", "Potency": "inactive"}, {"smiles": "O=[N+]([O-])c1cccc(/C([O-])=C(/C(=S)Nc2ccccc2F)[n+]2ccccc2)c1", "Potency": "inactive"}, {"smiles": "O=C(CN1CCC(NC(=O)C2CC2)CC1)Nc1ccccc1[N+](=O)[O-]", "Potency": "inactive"}, {"smiles": "O=C(NCc1ccc2c(c1)OCO2)C(=O)NCC1OCCN1S(=O)(=O)c1ccc(F)cc1", "note": "(stereo unspecified)", "Potency": "inactive"}, {"smiles": "CSc1ccc(-c2c(C#N)c(N)nc3c2c(C)nn3-c2ccccc2)cc1", "Potency": "1.47 µM (active)"}, {"smiles": "O=C1CSc2ccc(S(=O)(=O)NCc3ccccc3)cc2N1", "Potency": "inactive"}, {"smiles": "CN(C(=O)COC(=O)c1cc(-c2ccco2)nc2ccccc12)C1CCS(=O)(=O)C1", "note": "(stereo unspecified)", "Potency": "inactive"}, {"smiles": "CCOC(=O)c1c(S(=O)(=O)Nc2cccc(Cl)c2)c(C)n(C)c1C", "Potency": "inactive"}, {"smiles": "O=c1[nH]c(N2CCOCC2)nc2ccccc12", "Potency": "inactive"}, {"smiles": "CCCCn1c(-c2cccc(C)c2)nc2cc3[nH]c(=O)c(C(C)C)nc3cc21", "Potency": "9.28 µM (active)"}, {"smiles": "Cc1ccc(C)c(S(=O)(=O)Nc2cccc(-n3cnnn3)c2)c1", "Potency": "inactive"}, {"smiles": "CCOC(=O)c1c(-c2cccc(N)c2)cn2ccccc12", "Potency": "inactive"}, {"smiles": "Cc1ccc(C(=O)CSc2ccccc2C(=O)O)cc1", "Potency": "inactive"}, {"smiles": "CC(C)(C)C(=O)CSc1ccc(S(=O)(=O)N2CCCC2)cn1", "Potency": "inactive"}, {"smiles": "CCn1cc(CN2CCC(n3nccc3NC(=O)CCCc3ccccc3)CC2)c(C)n1", "Potency": "inactive"}, {"smiles": "O=C(CC(n1cncn1)C(Cl)(Cl)Cl)c1ccc([N+](=O)[O-])cc1", "note": "(stereo unspecified)", "activity change, negative = inhibition": "-32.2% [at 0.00184 µM]"}, {"smiles": "O=C(COC(=O)/C=C/c1cccs1)NC1CCCCC1", "Potency": "inactive"}, {"smiles": "CCC(=O)Nc1ccc(S(=O)(=O)Nc2c(NC)c3ccccc3oc2=O)cc1", "Potency": "inactive"}, {"smiles": "CC(C)C[C@H](CO)Nc1nc(N(C)c2cccc(Cl)c2)c2ncn(C(C)C)c2n1", "Potency": "13.1 µM (active)"}, {"smiles": "CC(=O)Nc1ccc(C(=O)N(C2=NC(C)CS2)c2ccc(Cl)cc2)cc1", "note": "(stereo unspecified)", "Potency": "inactive"}, {"smiles": "O=C(Nc1ccccc1)N1CCN(C2c3ccccc3-c3ccccc32)CC1", "Potency": "2.62 µM (active)"}, {"smiles": "CCOC(=O)/C(C#N)=C/c1ccc(N2CCN(Cc3ccccc3)CC2)cc1", "Potency": "inactive"}, {"smiles": "COc1ccc(C(c2nnnn2Cc2cccs2)N2CCN(c3ccccc3)CC2)cc1OC", "note": "(stereo unspecified)", "Potency": "14.7 µM (active)"}, {"smiles": "CN1CCc2ccccc2C1Cc1ccccc1NC(=O)c1sc2ccccc2c1Cl", "note": "(stereo unspecified)", "Potency": "8.28 µM (active)"}, {"smiles": "Cc1oc(-c2ccccc2F)nc1CS(=O)CC(=O)NCCN1CCCCC1C", "note": "(stereo unspecified)", "Potency": "inactive"}, {"smiles": "Cc1cc(C)c2nc(-c3ccco3)cc(C(=O)O)c2c1", "Potency": "inactive"}, {"smiles": "COc1cc(OC)c(N2CC(C(=O)Nc3cc(Cl)ccc3N3CCOCC3)CC2=O)cc1Cl", "note": "(stereo unspecified)", "Potency": "11.7 µM (active)"}, {"smiles": "COc1ccc2oc(C(=O)OCC(=O)N(CC(C)C)c3c(N)n(Cc4ccccc4)c(=O)[nH]c3=O)c(C)c2c1", "Potency": "inactive"}, {"smiles": "COc1ccc(OC)c(NC(=O)c2ccc3c(c2)CCN3S(C)(=O)=O)c1", "Potency": "inactive"}, {"smiles": "CCCC(c1nnnn1C(C)(C)C)N1CCN(Cc2ccccc2)CC1", "note": "(stereo unspecified)", "Potency": "inactive"}, {"smiles": "Cc1n[nH]c(=O)c2c1nnn2Cc1ccc(F)cc1", "Potency": "inactive"}, {"smiles": "O=C(CSc1nc2ccccc2[nH]1)N/N=C/C=C\\c1ccccc1[N+](=O)[O-]", "Potency": "inactive"}, {"smiles": "Cn1c(CCC(=O)Nc2ccccc2F)nnc1SCC(=O)Nc1ccccc1Cl", "Potency": "inactive"}, {"smiles": "O=C(O)CCCC(=O)N1N=C(c2ccco2)CC1c1ccco1", "note": "(stereo unspecified)", "Potency": "inactive"}, {"smiles": "C[C@H](OC(=O)n1ccnc1)[C@@H]1O[C@@]2(C)CCC[C@@H]1O2", "Potency": "inactive"}, {"smiles": "CC(C)Cn1c(=O)c2ccccc2n2c(CCC(=O)NCc3ccccn3)nnc12", "Potency": "inactive"}, {"smiles": "O=C(Cc1ccccc1F)NC1CCSc2ccccc21", "note": "(stereo unspecified)", "Potency": "inactive"}, {"smiles": "CN(C)C(=O)N=NC(=O)N(C)C", "Potency": "inactive"}, {"smiles": "O=C(CN1C2=NCCN2c2ccccc21)c1cccs1", "Potency": "inactive"}, {"smiles": "CN(Cc1ccccc1)C(=O)CSc1nc2ccccc2[nH]1", "Potency": "inactive"}, {"smiles": "CCCCc1ccc(NC(=S)NCCCN2CCOCC2)cc1", "Potency": "inactive"}, {"smiles": "Cc1ccc2nc(-c3ccccn3)cc(C(=O)Nc3ccc4c(c3)OCO4)c2c1", "Potency": "inactive"}, {"smiles": "Cc1ccc2nc(N3CCN(C(=O)c4ccco4)CC3)sc2c1", "Potency": "inactive"}, {"smiles": "C[C@H](NC(=O)C1CC(=O)N(c2ccc3c(c2)OCCO3)C1)C(=O)N1CCC(C(=O)O)CC1", "note": "(stereo partly specified)", "Potency": "inactive"}, {"smiles": "CCCS(=O)(=O)N1CCN=C1SCc1cccc(F)c1", "Potency": "inactive"}, {"smiles": "C=CCOc1ccccc1NC(=O)CN1C(=O)CNC1=O", "Potency": "inactive"}, {"smiles": "CSc1ncccc1C(=O)Nc1ccc(C)cn1", "Potency": "inactive"}, {"smiles": "COc1ccccc1CNS(=O)(=O)c1c(C)[nH]c(C)c1C(=O)N1CCCCC1", "Potency": "inactive"}, {"smiles": "O=C(NNC(=S)NCc1ccccc1)c1ccc(OC(F)F)cc1", "Potency": "inactive"}, {"smiles": "Cc1ccc(S(=O)(=O)N2CCOCC2)cc1C(=O)NCc1ccc(F)cc1", "Potency": "inactive"}, {"smiles": "CCc1ccc(Nc2n[n+](-c3ccccc3)c(-c3cccc(Cl)c3Cl)s2)cc1", "Potency": "4.15 µM (active)"}, {"smiles": "O=C(CN1CCOCC1)Nc1ccccc1", "Potency": "inactive"}, {"smiles": "O=C(COc1ccc(Cl)cc1)Nc1ccc2c(c1)OCO2", "Potency": "inactive"}, {"smiles": "O=C1NC(c2cccc(Cl)c2)Nc2ccccc21", "note": "(stereo unspecified)", "Potency": "inactive"}, {"smiles": "CC1Cc2ccccc2N1S(=O)(=O)c1cccc(C(=O)NCC(c2ccco2)N2CCCC2)c1", "note": "(stereo unspecified)", "Potency": "11.7 µM (active)"}, {"smiles": "Cc1nnnn1/C(=C\\c1ccccc1)C(=O)OCC(=O)N1CC2(C)CC1CC(C)(C)C2", "note": "(stereo unspecified)", "Potency": "11.7 µM (active)"}, {"smiles": "CCC(C)n1c(-c2cc(OC)c(OC)c(OC)c2)nc2nc3ccccc3nc21", "note": "(stereo unspecified)", "Potency": "13.1 µM (active)"}, {"smiles": "C/C(=N\\NC(=O)Cc1ccc(F)cc1)c1ccc(F)cc1", "Potency": "inactive"}, {"smiles": "O=C(Nc1ccc(N2CCCCC2)cc1)c1cc(S(=O)(=O)N2CCOCC2)ccc1F", "Potency": "inactive"}, {"smiles": "C=CCSc1nc2c(c(=O)[nH]c(=O)n2C)n1Cc1ccccc1", "Potency": "inactive"}, {"smiles": "CCCOC(=O)c1[nH]c2c(c1C)C(=O)CC(c1cc(OC)c(OC)c(OC)c1)C2", "note": "(stereo unspecified)", "Potency": "1.65 µM (active)"}, {"smiles": "CC(C)OC(=O)CN1C(=O)c2ccccc2C1=O", "Potency": "inactive"}, {"smiles": "CN1C(=O)C2(OCCCO2)c2cc(Cl)ccc21", "Potency": "inactive"}, {"smiles": "CC1CCCN(S(=O)(=O)c2ccc(-c3ccc(=O)[nH]n3)o2)C1", "note": "(stereo unspecified)", "Potency": "inactive"}, {"smiles": "CC(C)(C)C(=O)Cn1c(NCCO)nc2ccccc21", "Potency": "inactive"}, {"smiles": "O=C(NC(=S)Nc1ccc(Cl)cc1Cl)C1CC1", "Potency": "inactive"}, {"smiles": "COc1cccc(NC(=O)C(=O)c2cn(CC(=O)N3CCOCC3)c3ccccc23)c1", "Potency": "inactive"}, {"smiles": "CC(C)(C)NC(=O)C(=O)NN=C1CCCCCCC1", "Potency": "inactive"}, {"smiles": "CCc1ccc2c(c1)cc(CN(C(=S)Nc1ccccc1Cl)C1CC1)c1nnnn12", "Potency": "6.57 µM (active)"}]}]}
